The values that follow come from PubChem BioAssay (NCATS).

The nature of assay [1]: Cytotoxicity counterscreen for NFkB agonists and antagonists (AID 624476).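 Also: cells exposed to compound for 48 hours; % is scaled to controls: 0 for no effect and ±100 for the full control effect.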
Assay [2] can be described thus: qHTS Assay for Identification of Small Molecule Antagonists for NFkB Signaling Pathway. (AID 624479; calls by dose curve;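 also: pathway stimulated with TNF alpha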; also: potency is read from the fitted curve at half-maximal effect).
The nature of assay [3]: Cell Proliferation Assay against the TMD8 Cell Line (AID 651645).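 Also: cells exposed to compound for 48 h before reading.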 To be noted: TMD8 DLBCL cell line proliferation/viability; at 46.1 µM (top of the series) unless noted. Summed up: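 Luminescent ATP read-out (CellTiter-Glo, 15 min RT) after 48 h compound exposure of log-growing TMD8 cells at 37C; percent activity scaled between DMSO as 100% and 9.2 uM bortezomib final as 0%.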

Assay [4] is described as follows: Cell Proliferation Assay against the HBL1 Cell Line (AID 651646).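 Also: cells exposed to compound for 48 h before reading.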 To be noted: HBL1 DLBCL cells; at 46.1 µM (top of the series) unless noted. The method, boiled down:
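Luminescent ATP read-out (CellTiter-Glo) after 48 h compound exposure of HBL1 cells at 37 °C; percent activity was scaled between DMSO as 100% and 9.2 uM bortezomib (final) as 0%.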

Assay [5] in a line: Cell Proliferation Assay against the TMD8 Cell Line (Caspase readout at 8 hrs) (AID 651713). Also: potency is read from the fitted curve at half-maximal effect. The method, boiled down:
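Seed log-phase TMD8 cells, add compound by pin tool, incubate 8 h at 37C under 5% CO2, equilibrate to room temperature, add Caspase-Glo, wait 15 min, read luminescence; percent activity uses DMSO and 9.2 uM bortezomib controls.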

Assay [6] has as its target Tyrosine-protein kinase Yes (Homo sapiens) (UniProt P07947). In words: qHTS for small molecule inhibitors of Yes1 kinase: Primary Screen (AID 686947). Also: nearly all actives have a fitted effect of over 60% in size. Also: potency is read from the fitted curve at half-maximal effect. Summed up:
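Yes1 (4 nM) preincubated 20 min with compound, then 60 min room-temperature reaction with 0.1 mM ATP and 0.3 mg/mL poly(E4Y) in pH 7.5 Tris, 10 mM MgCl2. ADP measured by ADP-Glo luminescence, normalised to enzyme/no-enzyme controls.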

Assay [7] in a line: qHTS for small molecule inhibitors of Yes1 kinase: Counter Assay (AID 686950).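 Also: no kinase present so only ADP-Glo detection of a fixed ADP amount is tested; luminescence from ADP-Glo reporting ADP in a fixed ATP and ADP mixture; 0% = DMSO wells with ATP plus ADP and -100% = ATP-only wells without ADP.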 The method, boiled down: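 Luminescence read-out from ADP-Glo quantifies a fixed ADP amount (0.02 mM ADP with 0.08 mM ATP) after 60 min at room temperature; signal is normalized between DMSO wells with ATP/ADP and with 0.1 mM ATP alone.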
Assay [8] in a line: qHTS Assay for Identification of Small Molecule Agonists for NFkB Signaling Pathway. (AID 624478).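 Also: compounds tested together with TNF alpha at its EC50 of 10 pM; 0% is about no effect.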 Summed up:
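ME-180 cervical carcinoma, stable NFkB-RE beta-lactamase reporter; 1000 cells/well, overnight attachment; cpd + TNF alpha 10 pM final, 5 h 37 C; LiveBLAzer 2 h RT; FRET 460/530 nm, ex 405 nm.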

Assay [9] in a line: Cell Proliferation Assay against the TMD8 Cell Line (Caspase readout at 16 hrs) (AID 651712). Also: potency is read from the fitted curve at half-maximal effect. The method, boiled down: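 Apoptotic response of TMD8 cells was judged from caspase 3/7 activation following a 16 hour compound incubation at 37 °C. Luminescent signal was converted to percent activity, with DMSO set as 0% and 9.2 uM final bortezomib as 100%.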

Inconclusive results are not listed. Calls of active or inactive are those of the source. Unless noted, calls follow the shape of the dose curve; as a rule, active = well fitted curve in the direction sought with a large enough effect; inconclusive = small, poorly fitted or top-dose-only effect, or another doubt; inactive = no such curve, though single readings can be large; an effect the other way counts as inactive or inconclusive.

Tyrosine-protein kinase Yes (Homo sapiens), sequence (P07947 whole entry, looked up): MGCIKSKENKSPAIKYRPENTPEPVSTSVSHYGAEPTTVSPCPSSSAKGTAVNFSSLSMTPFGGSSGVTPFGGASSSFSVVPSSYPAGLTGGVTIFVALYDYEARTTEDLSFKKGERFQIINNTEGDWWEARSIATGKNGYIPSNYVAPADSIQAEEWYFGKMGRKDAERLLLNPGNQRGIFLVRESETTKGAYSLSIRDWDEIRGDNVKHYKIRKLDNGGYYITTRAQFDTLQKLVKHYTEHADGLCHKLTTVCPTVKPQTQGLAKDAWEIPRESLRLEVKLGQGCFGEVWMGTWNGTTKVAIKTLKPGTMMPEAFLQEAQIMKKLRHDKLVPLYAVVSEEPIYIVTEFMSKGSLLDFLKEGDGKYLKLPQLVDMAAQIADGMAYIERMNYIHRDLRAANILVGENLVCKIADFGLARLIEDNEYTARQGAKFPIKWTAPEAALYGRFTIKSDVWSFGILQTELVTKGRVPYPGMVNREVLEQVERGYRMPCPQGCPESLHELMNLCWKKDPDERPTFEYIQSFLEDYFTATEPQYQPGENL

`O=c1ncn2nc(Sc3ccc(F)cc3F)ccc2c1-c1c(Cl)cccc1Cl`: the Potency result in assay [1], in [2], in assay [5] and in [6] was “inactive” each time. In addition, the viability (% of control) in assay [3] came out at 65.5%. The viability, percent of control in [4] is 62.3%. Also, the outcome in [7] was inactive.
For the compound `O=C(C1CC1)N1CC[C@@H](Cn2c(-c3ccc(-c4ccc5occc5c4)cc3)nc3cnccc32)C1`, the Potency entry in [1] and in assay [6] was “inactive” in each case. The compound was classed as inactive in [8] and in assay [7]. Besides, the viability (% of control) in assay [3] stood at 5.56%. Also, the viability, percent of control in assay [4] worked out at 48.4%. The Potency was 8.33 µM (active) in assay [9] and 26.4 µM (active) in assay [5].
For `COc1ccc(C2=N[C@H](c3ccc(Cl)cc3)[C@H](c3ccc(Cl)cc3)N2C(=O)N2CCNC(=O)C2)c(OC(C)C)c1`, the Potency entry in [1] is “inactive”. The outcome in [8] and in assay [7] was inactive. In assay [3], the viability (% of control) amounted to 7.72%. In [4], the viability, percent of control came out at 66.4%. Further, in [6], the Potency is 12.2 µM (active).
Regarding `COc1ccc(-c2ccc3c(N4CCOCC4)nc(N4C[C@@H](C)O[C@@H](C)C4)nc3n2)cc1CO`, the Potency result in assay [1], in assay [2], in assay [5] and in [6] was “inactive” each time. Besides, in [3], the viability (% of control) came to 29.5%. Moreover, in assay [4], the viability, percent of control was determined as 57.7%. Besides, the compound was called inactive in assay [7].
`CN(C(=O)c1ccc(F)cc1C(F)(F)F)C1CCN(c2nnc(-c3ccnn3C)c3ccccc23)CC1`: the Potency entry in [1], in [2], in [5] and in assay [6] was “inactive” in each case. In addition, the viability (% of control) in [3] turned out to be 70.8%. Moreover, in assay [4], the viability, percent of control turned out to be 65.3%. Moreover, in [7], the call was inactive.
On to `COc1ccc(CC2=NN3C([C@@H](CCc4ccccc4)[C@@H](C)O)=NC(C)C3C(=O)N2)cc1OC` (some centres undefined), for which the Potency result in assay [1], in assay [2], in assay [9], in assay [5] and in assay [6] was “inactive” in each case. Also, the viability (% of control) in [3] stood at 72.3%. Also, the viability, percent of control in [4] was found to be 73.7%. For the same compound, the call in assay [7] was inactive.
For `COCCNCCCn1c(C(=O)CF)c(-c2ccc(C)cc2)c2c(N)ncnc21`, the Potency result in assay [1], in assay [2], in assay [9], in assay [5] and in [6] was “inactive” in each case. Moreover, the viability (% of control) in assay [3] is 75.8%. Besides, the viability, percent of control in [4] turned out to be 86.2%. Also, in [7], the compound was classed as inactive.
Consider `CCOc1ccc(Cc2cc([C@@H]3O[C@H](CO)[C@@H](O)[C@H](O)[C@@H]3O)ccc2Cl)cc1`, for which the Potency result in [1], in [9], in assay [5] and in assay [6] was “inactive” in each case. Moreover, the compound was called inactive in assay [8] and in assay [7]. The viability (% of control) in assay [3] turned out to be 87.2%. The viability, percent of control in assay [4] was found to be 94.2%.
Consider `Cn1cc(-c2ccc3nnc(C(F)(F)c4ccc5ncccc5c4)n3n2)cn1`, for which the Potency entry in [1], in assay [2], in assay [9], in assay [5] and in [6] was “inactive” throughout. For the same compound, the viability (% of control) in assay [3] amounted to 76.9%. Besides, the viability, percent of control in assay [4] was found to be 86.8%. In [7], the compound was classed as inactive.
For `Cc1ccc2c(c1)C(=O)[C@@]1(O)CCN(c3ccccc3)C1=N2`, the Potency entry in assay [1], in [2], in assay [9], in assay [5] and in assay [6] was “inactive” throughout. In addition, the viability (% of control) in assay [3] came to 77.6%. The viability, percent of control in assay [4] amounted to 74.4%. For the same compound, the compound was called inactive in assay [7].
As to `N#CC[C@H](C1CCCC1)n1cc(-c2ncnc3[nH]ccc23)cn1`, the Potency entry in assay [1], in assay [9] and in assay [5] was “inactive” throughout. Besides, the Potency in assay [2] is 16.8 µM (active). In assay [3], the viability (% of control) amounted to 33.1%. For the same compound, the viability, percent of control in assay [4] was 65.7%. For the same compound, the compound was called inactive in assay [7].
For the compound `CN(C)c1ccc(C2Nc3ccc4ccccc4c3C3=C2C(=O)CC(C)(C)C3)cc1Br` (centres undefined), the Potency entry in assay [1], in assay [9], in [5] and in assay [6] was “inactive” each time. Besides, the outcome in assay [8] and in assay [7] was inactive. In addition, the viability (% of control) in [3] worked out at 64.8%. Besides, the viability, percent of control in assay [4] stood at 69.1%.
In the case of `Cc1ccc(NC(=O)c2cccc(C(C)(C)C#N)c2)cc1Nc1ccc2ncn(C)c(=O)c2c1`, in assay [1], the Potency result was “inactive”. The compound was classed as inactive in assay [8] and in [7]. In addition, the viability (% of control) in assay [3] turned out to be 11.7%. The viability, percent of control in assay [4] turned out to be 41.4%. Also, the Potency in assay [9] is 26.4 µM (active).
Consider `CN([C@@H](Cc1ccc(OS(=O)(=O)c2cccc3cnccc23)cc1)C(=O)N1CCN(c2ccccc2)CC1)S(=O)(=O)c1cccc2cnccc12`, for which the Potency entry in assay [1], in assay [2], in assay [9], in assay [5] and in [6] was “inactive” throughout. In addition, the viability (% of control) in [3] came to 72.1%. For the same compound, the viability, percent of control in assay [4] was 106%. In [7], the compound was classed as inactive.
